Experimental findings from PubChem BioAssay (NCI) are described below.

Compounds without any hit were thinned out: in the full panel of roughly 83,000, 20% have a hit.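 Activity criterion: percent growth below 10, measured after cells in 96-well plates were exposed to a single compound concentration for 48 hours.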 The source made the active and inactive calls.

For the assay, the system named is KM12 colon. Kind of assay: NCI-60 one-dose screen, 48 h (100 = growth as untreated, 0 = no growth, -100 = all killed). The following applies: 10 µM unless noted.
On to `C=C1C(=O)O[C@H]2[C@H]1CC/C(COC(=O)NCCc1ccc(Br)cc1)=C\CC[C@@]1(C)O[C@@H]21`, for which the growth was 55.4% (inactive).
`COc1ccc(C(=O)/C=C/c2ccc(/C=C/c3cc(OC)c(OC)c(OC)c3)cc2)cc1`: the growth was 29.2% (inactive).
Take `COc1ccc(C2CC(=O)Nc3c2c(C)nn3-c2nc3ccccc3[nH]2)cc1OC` (stereo not given): the growth was 82.6% (inactive).
Consider `O=C(O)c1ccc(-n2cc(CNc3ccc(C(F)(F)F)cc3)c(-c3ccccc3)n2)cc1`, for which the growth was 84.7% (inactive).
Regarding `C=C1C(=O)O[C@H]2[C@H]1CC/C(COC(=O)NCCc1cccc(OC)c1)=C\CC[C@@]1(C)O[C@@H]21`, the growth was 63.7% (inactive).
On to `Nc1ccc(S(=O)(=O)c2ccc(Cl)cc2)cc1`, for which the growth was 93.4% (inactive).
As for `C/C(=C\c1csc(C)n1)[C@@H]1C[C@@H]2O[C@]2(C)CCC[C@H](C)[C@H](O)[C@@H](C)C(=O)C(C)(C)[C@@H](O)CC(=O)N1`, the figure is -99.2% (active); as for `CCNC(=O)C1CCCN1C(=O)C(CCCN=C(N)N)NC(=O)C(CC(C)C)NC(=O)C(CC(C)C)NC(=O)C(Cc1ccc(O)cc1)NC(=O)C(CO)NC(=O)C(Cc1c[nH]c2ccccc12)NC(=O)C(Cc1cnc[nH]1)NC(=O)C1CCC(=O)N1` (stereo not given), 104% (inactive).
`O=C(O)C(=Cc1c2ccccc2cc2ccccc12)C(=O)O`: the growth was 109% (inactive).
To `CCCCCCCCCCn1cc[n+](C)c1` belongs 14% (inactive).
Take `Cc1oc2ncnc(Nc3ccccc3)c2c1C(=O)NCCO`: the growth was 95.2% (inactive).
Take `O=C(Nc1ccc(I)cc1)c1cc([N+](=O)[O-])ccc1O`: the growth was 21% (inactive).
As for `C[C@]12CC[C@@H]3c4cc(O)c(O)cc4CC[C@H]3[C@@H]1CC[C@@H]2O`, the growth was 74.5% (inactive).
Turning to `O=C1C2=C(C(=O)c3c(O)ccc(O)c31)N(c1cccnc1)Cc1ccccc1O2`, the growth was -4.03% (active).
For `CCCCCCc1nc2c(c(C)nn2-c2ccccc2)c2c1CCCCC2`, the growth was 108% (inactive).
With `COc1ccc(-c2nc3sccn3c2-c2ccnc(NCCCNS(=O)(=O)c3ccc(C)cc3)n2)cc1`, the growth was 20.6% (inactive).
As for `NC(=O)c1cccc(N2Cc3ccccc3OC3=C2C(=O)c2c(O)ccc(O)c2C3=O)c1`, the figure is -48.9% (active); as for `Nc1cccc2c1CN(C1CCC(=O)NC1=O)C2=O` (stereo not given), 98.1% (inactive); as for `COc1ccc2c(c1)C(=O)/C(=C/c1ccc(O)cc1)O2`, 101% (inactive).
Take `COc1cccc(-c2nc3sccn3c2-c2ccnc(NCCCNS(=O)(=O)c3ccc(F)cc3)n2)c1`: the growth is 22.1% (inactive).
With `O=C1NCC(c2cc3ccccc3[nH]c2=O)Nc2ccccc21` (stereo not given), the growth is 103% (inactive).
Turning to `COC1=CC(c2ccc[nH]2)=N/C1=C\c1[nH]c(C)c(C(=O)CCCCC(=O)NCc2ccccc2)c1C`, the growth was -25.2% (active).
`COc1ncc(-c2ccc3ncnc(Nc4cccc(Cl)c4)c3c2)cc1NS(=O)(=O)C1CC1`: the growth is 69.7% (inactive).
Consider `C=C1C(=O)O[C@H]2[C@H]1CC/C(Cn1cc(-c3ccsc3)nn1)=C\CC[C@@]1(C)O[C@@H]21`, for which the growth was 34.3% (inactive).
For `C=C1C(=O)O[C@H]2[C@H]1CC/C(COC(=O)NCCc1ccc(OC)cc1)=C\CC[C@@]1(C)O[C@@H]21`, the growth was 56.9% (inactive).
For `CCN(C(=O)c1cc2ccccc2[nH]1)[C@H]1CCC[C@@H](NCc2ccc(OC)cc2)C1`, the growth was 90.4% (inactive).
Consider `COc1ccc(C2NC3=C(CCCC3)C(C#N)(C#N)C2(C#N)C#N)cc1` (stereo not given), for which the growth was 103% (inactive).
With `CCCCCc1c(C)[nH]c(/C=c2\[nH]/c(=C3/C=c4ccccc4=N3)cc2OC)c1C`, the growth was -21.7% (active).
Consider `Nc1c(C(=O)Nc2cccc(Cl)c2Cl)sc2nc3c(cc12)C(=O)CCC3`, for which the growth is 67.5% (inactive).
For `O=C1CCC/C=C\C[C@H]2C=CC(=O)/C2=C/C[C@H](C/C=C\CC(F)(F)F)O1`, the growth was -71.3% (active).
To `COc1ccc(/C=C/C(=O)/C=C/c2cc3ccc(Cl)cc3[nH]c2=O)cc1` belongs 72.5% (inactive).
For the molecule `N#Cc1c(NC(=O)c2ccc([N+](=O)[O-])o2)[n+]([O-])c2cc(F)c(F)cc2[n+]1[O-]`, the growth was 98.9% (inactive).
In the case of `CC(CCc1ccccc1)NC(=O)c1n[nH]c(=O)c2ccccc12` (stereo not given), the growth is 109% (inactive).
Take `COc1ccc(/C=C/c2cc(N3CCOCC3)c3cc(F)c(F)cc3n2)cc1OC`: the growth is 33.3% (inactive).
With `CC(C)C[C@H](NC(=O)Cn1ccc(NCc2ccccc2)cc1=O)B(O)O`, the growth is 24.7% (inactive).
